Assay results from PubChem BioAssay (NCATS).
Several values for one entry are separate records, joined by “and”; a condition that tells them apart may be missing. Equal values may be shown once. Results filed as inconclusive are left out. Unmarked numbers belong to inactive results. Activity calls are given as the source filed them. Calls come from the whole dose curve; as a rule, active = well fitted inhibition curve with a large enough effect; inconclusive = small, poorly fitted or top-dose-only effect; inactive = no such curve, though single readings can be large or run the other way. Where a SMILES comes first, the peptide text is derived from it. The star is where a group is joined. AFC = O=c1cc(C(F)(F)F)c2ccc(N*)cc2o1
% is set by controls: 0 for no effect and ±100 for the full control effect; potency is the fitted concentration of half-maximal effect.

Assay: Primary qHTS for inhibitors of nuclear receptor binding SET domain protein 2 (NSD2) in an RCH-ACV wild type WT cells (2C) (AID 1645877); note: nearly all actives have a fitted effect of over 70% in size
Conditions: RCH-ACV (leukaemia line) NSD2 WT (2C) viability, CellTiter-Glo, 72 h; series mostly up to 44.9 µM; activity change, negative = cell killing: at the top concentration
In the case of `Cc1cc(C(=O)N2Cc3cnn(C)c3Nc3ccccc32)ccc1CNC(=O)N1CCC[C@H]1C(=S)N1CCCN(C)CC1`, the “activity change, negative = cell killing” value is reported as -16.9%. In the case of `CC[C@]1(O)CC2CN(CCc3c([nH]c4ccccc34)[C@@](C(=O)OC)(c3cc4c(cc3OC)N(C=O)[C@H]3[C@@](O)(C(=O)OC)[C@H](OC(C)=O)[C@]5(CC)C=CCN6CC[C@]43[C@@H]65)C2)C1` (some centres undefined), the Potency is reported as 6.4 nM (active). With `O=C(Nc1ccc(S(=O)(=O)C(F)(F)F)cc1)C1=CCN(c2ncccc2C(F)(F)F)CC1` the Potency was 10300 nM (active). In the case of `CN1CCC(Nc2nc(Nc3ccc(Oc4ccccc4)cc3)c3c(=O)[nH]cc(Br)c3n2)CC1`, the Potency is reported as 916 nM (active). In the case of `CC(/C=C/C1=CC2=CC(=O)C(C)(O)C(O)C2=CO1)=C\C(C)CCO` (centres undefined), the “activity change, negative = cell killing” value is reported as -10%. With `CC1=C(COC2OC(CO)C(O)C(O)C2O)C(C(CO)C(=O)O)CC1` (centres undefined) the “outcome” value was “inactive”. With `CCc1cccc(CC)c1NC(=O)c1nn(C)c2c1CCc1cnc(Nc3ccc(C(=O)NC4CCN(C)CC4)cc3OC(F)(F)F)nc1-2` the Potency was 1780 nM (active). With `COc1cc(C(=O)O)ccc1OC1OC(CO)C(O)C(O)C1O` (centres undefined) the “activity change, negative = cell killing” value was -6.89%. With `CC1(C(=O)O)CCCC2(C)C3CCC4CC3(CCC12)CC4=O` (centres undefined) the “activity change, negative = cell killing” value was 1.71%. With `CC(C)=CCC/C(C)=C/CCC1(C)Oc2c(c(O)cc3c2CN(C(CCC(=O)O)C(=O)O)C3=O)CC1O` (centres undefined) the “activity change, negative = cell killing” value was -1.89% [at 17.3 µM]. In the case of `CC1=C(CCC(C)CC(=O)O)[C@@]2(C)CCCC(C)(C)C2CC1=O` (some centres undefined), the “activity change, negative = cell killing” value is reported as -6.6%. In the case of `CC(C)(O)c1ccc2c(c1)C(O)C[C@H]1[C@](C)(C(=O)O)CCC[C@]21C` (some centres undefined), the “outcome” value is reported as “inactive”. With `O=C(NCc1cccc(O)c1)c1cc2cc(F)ccc2[nH]1` the Potency was 20500 nM (active). For `COc1c/c(=C2\C=c3ccccc3=N2)[nH]/c1=C\c1[nH]c(C)cc1C`, the Potency was 4590 nM (active). In the case of `C=CC1(C)C=C2C(=O)OC(=O)C3=C(CCCC3(C)C)C2(O)CC1` (centres undefined), the “activity change, negative = cell killing” value is reported as 3.76%. In the case of `CO[C@H]1/C=C/C=C/C=C/C[C@H](OC(=O)[C@@H](C)NC(=O)C2CCCCC2)[C@H](C)[C@@H](O)/C(C)=C/CCc2cc(O)cc(c2)NC(=O)C1`, the Potency is reported as 242 nM (active). With `COc1ccc(CNC(=O)c2cc(-c3cncc(C)c3)ncc2-c2nccs2)nc1OC` the “outcome” value was “inactive”. With `C/C=C/C(O)C1OC(=O)CC1Nc1ccc(C(=O)O)cc1` (centres undefined) the “activity change, negative = cell killing” value was -16.3%. For `CC(C)=CCC/C(C)=C/CC/C(C)=C/COC1OC(COC2OCC(OC3OCC(O)C(O)C3O)C(O)C2O)C(O)C(OC2OC(C)C(OC3OC(C)C(OC4OCC(OC5OC(C)C(O)C(O)C5O)C(O)C4O)C(O)C3O)C(O)C2O)C1O` (centres undefined), the outcome was “inactive [at 9.23 µM]”. In the case of `O=C(CC1C(=O)Nc2ccccc21)OC[C@H]1O[C@@H](OCCc2ccc(O)cc2)[C@H](O)[C@@H](O)[C@@H]1O` (some centres undefined), the “activity change, negative = cell killing” value is reported as -6.02% [at 17.3 µM]. In the case of `CC(C)C(CO)Nc1nc(Nc2ccc(C(=O)O)c(Cl)c2)c2ncn(C(C)C)c2n1` (centres undefined), the “activity change, negative = cell killing” value is reported as -24.7%. For `C[C@@H]1CC[C@]2(C(=O)O)CC[C@]3(C)C(=CCC4[C@@]5(C)CC[C@H](O)C(C)(C)C5C(O)C[C@]43C)[C@@H]2[C@]1(C)O` (some centres undefined), the “activity change, negative = cell killing” value was -4.1% [at 17.3 µM]. With `O=C(/C=C\n1cnc(-c2cc(C(F)(F)F)cc(C(F)(F)F)c2)n1)N1CC(F)(F)C1` the Potency was 833 nM (active). For `C=CCC1=C[C@]2(OC)[C@H](C)[C@@H](c3ccc(O)c(OC)c3)O[C@]2(OC)CC1=O`, the “activity change, negative = cell killing” value was -4.7%. With `CCN1CCN(Cc2ccc(NC(=O)c3ccc(C)c(/C=C/c4cnc5[nH]ccc5c4OC)c3)cc2C(F)(F)F)CC1` the Potency was 230 nM (active) and 1.18 µM (active). In the case of `CC1(C)CC[C@]2(C(=O)O[C@@H]3O[C@H](CO)[C@@H](O)[C@H](O)[C@H]3O)CC[C@]3(C)C(=CCC4[C@@]5(C)C[C@@H](O)[C@H](O)[C@](C)(C(=O)O)C5CC[C@]43C)C2C1O` (some centres undefined), the “activity change, negative = cell killing” value is reported as -17.4% [at 17.3 µM]. With `CC(=O)N[C@@H](Cc1c[nH]c2ccccc12)C(=O)N[C@@H](CCC(=O)O)C(=O)N[C@@H](Cc1cnc[nH]1)C(=O)N[C@@H](CC(=O)O)C(=O)Nc1ccc2c(C(F)(F)F)cc(=O)oc2c1` (Ac-WEHD-{AFC}) the “outcome” value was “inactive”. For `C=C(CO[C@@H]1O[C@H](CO[C@@H]2OC[C@](O)(CO)[C@H]2O)[C@@H](O)[C@H](O)[C@H]1O)C1Cc2cc(C(C)=O)ccc2O1` (some centres undefined), the “activity change, negative = cell killing” value was -6% [at 17.3 µM]. With `C#CCN(Cc1cc2c(=O)[nH]c(C)nc2cc1Br)c1ccc(C(=O)NCc2cccnc2)cc1` the Potency was 2.3 nM (active). With `CC(C)(O)C1CCC(C)(C2CCC3(C)C4CCC5C(C)(C(=O)OC6OC(CO)C(O)C(O)C6O)C(O)CC(O)C56CC46CCC23C)O1` (centres undefined) the “activity change, negative = cell killing” value was -9.16% [at 17.3 µM]. With `CCC(O)C(C)C1CCC(C(C)C(=O)O)O1` (centres undefined) the “activity change, negative = cell killing” value was -16.3%. For `C=C1CCCC2(C)CC3(OC)OC(=O)C(C)=C3CC12` (centres undefined), the “activity change, negative = cell killing” value was -17.2%. For `CO/N=C(/C(=O)N[C@@H]1C(=O)N2C(C(=O)O)=C(Cn3ccc(=N)n3CCO)CS[C@H]12)c1csc(N)n1`, the “activity change, negative = cell killing” value was -9.27%. For `CCC1C(=O)OC23C=C[C@@H]4C(C(=O)O)=CO[C@H](O[C@@H]12)[C@@H]43` (some centres undefined), the Potency was 18300 nM (active). In the case of `CC(=O)c1cc2c(cc1O)OC(C)(C)C=C2`, the “activity change, negative = cell killing” value is reported as -12.6%. With `CC(=O)O[C@@H]1C[C@H](O)[C@@]23CO[C@H](O)[C@]1(C)C2C[C@@H](O)[C@]1(C)C3C(=O)[C@H](OC(C)=O)[C@@]2(C)[C@H](c3ccoc3)C[C@H]3O[C@]321` (some centres undefined) the Potency was 21.6 nM (active). Work on `CC1(C)CC[C@]2(C(=O)OC3OC(CO)C(O)C(O)C3O)CC[C@]3(C)C(=CCC4[C@@]5(C)CC[C@H](OC6OC(C(=O)O)C(O)C(OC7OC(CO)C(O)C(O)C7O)C6O)C(C)(C)C5CC[C@]43C)C2C1` (some centres undefined) yielded an activity change, negative = cell killing of -7.21% [at 9.23 µM]. In the case of `CC(=O)SCC(=O)c1ccc(NS(=O)(=O)c2ccc(OCCCN(C)C)cc2)nc1`, the Potency is reported as 1150 nM (active). For `CCc1c(C)nc2c(-c3cnn(-c4cc(CO)ccn4)c3)c[nH]n2c1=O`, the “activity change, negative = cell killing” value was -6.5%.
